Compounds with a hit are over-represented: about 15% of the library has one in this group of screens.
12-LOX inh – inhibitors of human 12S-lipoxygenase ALOX12; purified 12hLO, xylenol orange hydroperoxide absorbance; Potency, µM (series often up to 108 µM), for inactives: at the highest dose activity change, negative = inhibition, actives largely listed as inhibitors; 580,000 tested, 1.1% active; AID 1671190
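Purified human 12hLO (150 nM final) in 25 mM Hepes, 0.01% Triton X-100, pH 7.0 was preincubated 15 min at room temperature with compound. Then 40 uM arachidonic acid was added, 30 min. Hydroperoxide was read by Fe-XO absorbance ratio 573/405 nm.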
RORgamma inh – ROR gamma (mouse) transcription inhibition; Potency, µM (series often up to 53.6 µM), for inactives: at the highest dose activity change, negative = inhibition, usual class: inhibitors; 310,000 tested, 5.4% active; P51450; Drosophila S2 Gal4-RORgamma UAS-luciferase reporter, 20 h; note: nearly all actives have a fitted effect of over 60% in size
Target sequence (P51450 whole entry, looked up, the tested form may be a part): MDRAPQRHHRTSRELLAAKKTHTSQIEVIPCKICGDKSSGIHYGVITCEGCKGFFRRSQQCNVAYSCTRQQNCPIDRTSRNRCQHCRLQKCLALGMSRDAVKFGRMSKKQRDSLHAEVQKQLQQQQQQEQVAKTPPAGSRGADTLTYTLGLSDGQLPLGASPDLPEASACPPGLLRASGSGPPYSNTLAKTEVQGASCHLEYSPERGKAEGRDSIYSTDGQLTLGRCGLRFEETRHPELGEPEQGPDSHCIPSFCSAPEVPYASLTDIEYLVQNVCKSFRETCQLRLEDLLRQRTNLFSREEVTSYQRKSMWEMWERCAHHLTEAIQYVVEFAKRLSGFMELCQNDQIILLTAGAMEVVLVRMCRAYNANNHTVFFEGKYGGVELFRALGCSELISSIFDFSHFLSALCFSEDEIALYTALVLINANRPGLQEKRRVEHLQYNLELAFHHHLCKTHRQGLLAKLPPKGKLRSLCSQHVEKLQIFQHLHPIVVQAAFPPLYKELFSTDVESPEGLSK
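Drosophila Schneider cells stably carrying a metallothionein-driven Gal4 DBD–ROR gamma fusion and a UAS-Photinus luciferase reporter were exposed to compound for 1 hr, then induced with copper sulfate (700 uM final) for 20 hr at ambient temperature before luminescence reading.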
TDP1 cell CPT – DT40-hTDP1 cell growth loss with CPT | chicken DT40 Tdp1-/-;hTDP1 cells + 20 nM CPT, ATP luminescence, 48 h | 420,000 tested, 12% active | Potency, µM (highest dose often 46.2 µM), without a hit: at the top dose activity change, negative = growth inhibition, actives largely listed as inhibitors; note: nearly all actives have a fitted effect of over 55% in size
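Cell growth measured by CellTiter-Glo luminescence after a minimum 48 h, 37 C compound exposure with 20 nM CPT in Tdp1-knockout DT40 cells stably expressing hTDP1, seeded 400/well; qHTS titration format.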
ELG1 DNA repair – inhibitors of ELG1-dependent DNA repair in HEK293T cells | HEK293T ELG1-luciferase reporter, luminescence, 16 h; DNA damage induced by 5-fluorouridine | Potency, µM (top dose mostly 46.1 µM), inactives show at the top dose activity change, negative = inhibition, hits mostly inhibitors | 330,000 tested, 2.3% active | AID 504467; note: nearly all actives have a fitted effect of over 55% in size
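Quantitative HTS, concentration-response format. 2,000 cells/well co-treated with 5-fluorouridine and compound, 16 hr in 5% CO2 at 37 °C; ONE-Glo luminescence read after 30 min.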
TDP1 cell noCPT – qHTS for Inhibitors of human tyrosyl-DNA phosphodiesterase 1 (TDP1): qHTS in cells in absence of CPT; DT40 Tdp1-/- hTDP1 cells, no CPT, ATP luminescence, 48 h; Potency, µM (highest dose often 46.2 µM), for the others: at the top dose activity change, negative = growth inhibition, actives largely listed as inhibitors; 420,000 tested, 15% active; AID 686978, 2013; note: nearly all actives have a fitted effect of over 55% in size
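Luminescent ATP content (CellTiter-Glo) served as the growth readout. Knockout chicken DT40 cells expressing human TDP1 were exposed to compounds without camptothecin for a minimum 48 hr at 37 °C.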
Gal4-VP16 FLuc – inhibits Gal4-VP16 luciferase reporter, ROR gamma counter-screen. AID 2546. 310,000 tested, 3.5% active. Drosophila S2 Gal4-VP16 UAS-luciferase, luminescence, 20 h. Potency, µM (series often up to 53.6 µM), without a hit: at the highest dose activity, negative = inhibition, usual class: inhibitors;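 note: Gal4-VP16 expression switched on by copper sulfate through the metallothionein promoter; nearly all actives have a fitted effect of over 50% in size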
An asterisk follows results filed as active; u = inconclusive; x = no result given; [ ] = another dose, or the depositor's remark. Calls come from the whole dose curve; as a rule, active = well fitted curve in the direction sought with a large enough effect; inconclusive = small, poorly fitted or top-dose-only effect, or another doubt; inactive = no such curve, though single readings can be large; an effect the other way counts as inactive or inconclusive. % is set by controls: 0 for no effect and ±100 for the full control effect; potency is the fitted concentration of half-maximal effect.

SMILES	12-LOX inh	RORgamma inh	TDP1 cell CPT	ELG1 DNA repair	TDP1 cell noCPT	Gal4-VP16 FLuc
Cc1ccc(NC(=O)NC(=S)NC(=O)c2ccccc2)cc1	-7.0%	2.51µM*	u	13.9%	u	u
COc1ccc(NC(=O)C(C)n2nnc3sc(-c4ccccc4)cc3c2=O)cc1Cl (centres undefined)	u	x	13µM*	x	6.51µM*	x
O=C(Nc1ccc(F)cc1)c1cccc(N2C(=O)C3C4C=CC(C4)C3C2=O)c1 (centres undefined)	1.0%	18.4%	-7.7%	-9.4%	u	-0.2%
CC(C)N(CC(O)COCc1ccccc1Cl)CC(O)COc1cccc2ccccc12 (centres undefined)	-50.6%	x	x	x	x	x
COc1ccc(-c2cc(C(=O)NCc3ccc(F)cc3)c3ccccc3n2)c(OC)c1	15.8µM*	x	x	x	x	x
CCN(CC)C(=O)C1=C(C)N(CCC2=CCCCC2)C(=O)C(CC(=O)NCc2cccc3ccccc23)C1 (centres undefined)	u	x	16.4µM*	x	u	x
Cc1ccccc1CNC(=O)c1ccc(Cl)c([N+](=O)[O-])c1	13.3%	-18.9%	u	-17.9%	u	-9.2%
CC(C)CNC(=S)NC(=O)c1ccc(F)cc1	35.5µM*	7.94µM*	18.4µM*	u	u	u
CC(=O)Nc1cccc(-c2ccnc3c2CC(C)(C(=O)NCCN(C)C)O3)c1 (centres undefined)	-6.0%	x	0.7%	x	-3.1%	x
COc1ccc(NC(=O)c2sc3nc4c(cc3c2N)CCCCCC4)cc1Cl	-27.3%	x	u	x	u	x
Nc1nc(Sc2ccc([N+](=O)[O-])cc2[N+](=O)[O-])n[nH]1	-12.4%	-24.9%	u	u	u	6.4%
Cc1c(CC(=O)O)c(=O)oc2cc(OCc3ccccc3Cl)ccc12	-0.3%	x	x	x	x	x
O=C(CCc1ccccc1)N1C[C@@H](CO)[C@H](c2nc(C3CC3)no2)C1	6.4%	x	x	x	x	x
CCOc1cc(-c2nc(-c3ccc(-c4ccc(OC)cc4)nc3OC)no2)cc(OCC)c1OCC	2.2%	x	18.4µM*	x	10.3µM*	x
O=C(Nc1ccc2nc(-c3cccs3)[nH]c2c1)c1cccs1	-2.9%	-1.6%	u	u	23.1µM*	-6.6%
COc1ccc(N2CCN(C(=O)c3ccc(CNS(=O)(=O)c4cccc(OC)c4)cc3)CC2)cc1	-15.1%	u	9.2µM*	-14.2%	23.1µM*	-0.2%
COc1cc(C2C(C(=O)c3ccc(C)o3)=C(O)C(=O)N2Cc2ccccc2)ccc1O (centres undefined)	u	x	12.7%	29.5%	u	x
Nc1c(C(=O)Nc2ccc(OC(F)(F)F)cc2)sc2nc(-c3ccncc3)ccc12	-15.5%	x	10.3µM*	x	6.51µM*	x
COc1ccc(S(=O)(=O)NCc2ccccn2)cc1NC(=O)c1ccccc1F	-4.9%	-28.2%	2.31µM*	u	2.59µM*	-14.5%
COc1cc(C=O)ccc1OCc1ccccc1Br	-2.1%	10µM*	4.5%	u	u	11.2µM*
CCCCn1nnnc1C(c1cc2ccccc2o1)N(CCC#N)Cc1ccccc1 (centres undefined)	0.6%	x	16.4µM*	x	u	x
Cn1cccc1C(=O)C(=O)Nc1cc(Cl)cc(Cl)c1	87.1%	32.1%	16.4µM*	u	14.6µM*	-12.1%
COc1ccccc1CCN1CNc2c(c(=O)[nH]c(=O)n2-c2cccc(Cl)c2C)C1	-1.2%	x	x	x	x	x
CN1CCC(=C(c2ccccc2)c2ccc(Br)cc2)CC1	u	x	u	x	16.4µM*	x
O=C(COc1ccc(F)cc1)Nc1ccc2nc(SCc3ccccc3)sc2c1	-8.3%	x	u	x	u	x

Assay outcomes deposited in PubChem by National Center for Advancing Translational Sciences (NCATS).
